# Test results taken from PubChem BioAssay (NCATS).
# Records with an inconclusive call do not appear. A number with no mark means an inactive call. The source made the active and inactive calls. Calls come from the whole dose curve.
# Test: Cytotoxicity counterscreen for inhibitors of SARS-CoV-2 cell entry (AID 1645845); note: nearly all actives have a fitted effect of over 50% in size
# Details: cell viability (SARS-CoV-2 entry assay cells); series mostly up to 57.1 µM; activity change, negative = cytotoxicity: at the top concentration
# Method in brief: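 HEK293-ACE2 cells (Expi293F stably expressing human ACE2) seeded overnight, then compound for 1 h plus 48 h at 37C. Viability as ATP content by luminescence; normalized to wells with cells and media-only wells.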
# % is set by controls: 0 for no effect and ±100 for the full control effect.
SMILES,outcome,"activity change, negative = cytotoxicity [%]",Potency
CCOC(=O)Cn1cccc1-c1nc(-c2ccc(OC)cc2)c(-c2ccc(OC)cc2)s1,inactive,,
CCC(=O)c1ccc2c(c1)N(CCCN(C)C)c1ccccc1S2,,-28.1,
CCOC(CN1CCN(CC(C)C(=O)c2ccccc2)CC1)c1ccccc1 (stereo not drawn),inactive [at 27.1 µM],,
C#CC1(O)CC[C@H]2[C@@H]3CCC4=CCCC[C@@H]4[C@H]3CC[C@@]21C (stereo partly drawn),,-7.24,
C[C@H](N)[C@H](O)c1cccc(O)c1,inactive,,
Cc1ccc(/C(=C\CN2CCCC2)c2ccccn2)cc1,inactive,,
CC(C)(C)c1ccc(C(O)CCCN2CCC(C(O)(c3ccccc3)c3ccccc3)CC2)cc1 (stereo not drawn),,1.66,
C#C[C@]1(O)CC[C@H]2[C@@H]3CCc4cc(O)ccc4[C@H]3CC[C@@]21C,,-20.8,
CN1CCCN(C(c2ccccc2)c2ccc(Cl)cc2)CC1 (stereo not drawn),,-18.5,
NC1=NCC2c3ccccc3Cc3ccccc3N12 (stereo not drawn),,0.487,
CC(Oc1c(Cl)cccc1Cl)C1=NCCN1 (stereo not drawn),inactive,,
COCc1c(C(C)C)nc(C(C)C)c(/C=C/[C@@H](O)C[C@@H](O)CC(=O)O)c1-c1ccc(F)cc1,,-21.2,
CCN(CC)C(=O)C1CN2CCc3cc(OC)c(OC)cc3C2CC1OC(C)=O (stereo not drawn),,4.36,
Nc1ccn(C2CO[C@H](CO)O2)c(=O)n1 (stereo partly drawn),,-0.468,
CN(C)CCN(Cc1ccccc1)c1ccccn1,inactive,,
CC(=O)OCC(=O)[C@@]12N=C(C)O[C@@H]1C[C@H]1[C@@H]3CCC4=CC(=O)C=C[C@]4(C)[C@H]3[C@@H](O)C[C@@]12C,,,inactive
CCN(CC)CC(=O)Nc1c(C)cccc1C(=O)OC,,-17.5,
CCCCC/C=C\C/C=C\CCCCCCCC(=O)NC(C)c1ccccc1 (stereo not drawn),,-7.25,
